# Experiments:
# Assay in all cases: PBM binding z-score (relative to random genomic background probes); higher = stronger binding; sequences stand for … in GC…GCGATTGACAGCGTAGAATGAAGG
# [1] = test system: FXR:RXRa (NR concentration 270 nM, RXRa partner concentration 90 nM)
# In short: (§1)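 The probes on custom Agilent 4×180K protein-binding microarrays were double-stranded, with 34-nt variable regions bearing direct-repeat seeds, single-nucleotide variants, half-site ablations and random human genomic background sequences. Incubation lasted 1 h with ligand-free nuclear receptor dimers in PBS pH 7.4, 2% milk, 0.02% Triton X-100, 1 mM DTT, 0.2 mg/mL BSA and 0.4 mg/ml salmon testes DNA. Antibodies against each partner (one per run) detected bound dimers, and fluorescence scans were regression-normalized. Binding z-scores take the random background probes as reference.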
# [2] = test system: LXRa:RXRa (NR concentration 270 nM, RXRa partner concentration 90 nM)
# In short: as §1
# [3] = test system: LXRa homodimer (NR concentration 270 nM)
# In short: as §1
# [4] = test system: LXRb:RXRa (NR concentration 270 nM, RXRa partner concentration 90 nM)
# In short: as §1
# [5] = test system: LXRb homodimer (NR concentration 270 nM)
# In short: as §1
# [6] = test system: PPARa:RXRa (NR concentration 270 nM, RXRa partner concentration 90 nM)
# In short: as §1
# [7] = test system: PPARg:RXRa (NR concentration 180 nM, RXRa partner concentration 90 nM)
# In short: as §1
# [8] = test system: PPARg:RXRa 270nM:90nM, anti-RXR (NR concentration 270 nM, RXRa partner concentration 90 nM)
# In short: as §1
# [9] = test system: PPARg:RXRa 30nM:10nM, anti-RXR (NR concentration 30 nM, RXRa partner concentration 10 nM)
# In short: as §1
# [10] = test system: PPARg:RXRa 90nM:30nM, anti-RXR (NR concentration 90 nM, RXRa partner concentration 30 nM)
# In short: as §1
Sequence,PBM binding z-score [1],PBM binding z-score [2],PBM binding z-score [3],PBM binding z-score [4],PBM binding z-score [5],PBM binding z-score [6],PBM binding z-score [7],PBM binding z-score [8],PBM binding z-score [9],PBM binding z-score [10]
GGAACGAGGGTAAAGTTGATAGCATCTGTCGACG,0.472,0.494,-0.531,0.361,-0.696,3.37,5.63,6.72,4.9,7.39
AGTCAAAGTTCAGGACGTGGTAACGTAAAGCACG,3.46,3.57,0.963,1.49,0.114,3.12,4.28,4.75,2.07,3.71
CCTGCCAGGTCATGGTCAGCTAATCTACAGTATG,3.97,3.04,-0.0461,2.28,-0.151,3.94,2.04,2.5,0.448,1.27
GGAACGAGCGCAAGTTGATAGCAGAGTTTGATGG,-0.654,-0.851,-0.781,-1.08,-1.48,-0.641,0.166,-0.948,-0.778,-0.888
TGAATGCGGTTATAAGATCAGGGAACGTTGCAAA,-0.202,-0.262,-0.342,-0.407,-0.259,-0.272,-0.0336,0.0368,0.119,-0.242
GCTATTAGTTGAAAGGGCAACCGAATGATTCTCG,0.555,0.733,0.435,0.971,0.134,2.33,2.9,4.29,2.39,4.05
TCTCGGAGGACCCGAAAGGTCAGAGCTCGACATC,2.35,2.99,1.17,2.77,-0.541,3.34,0.565,2.23,2.07,2.11
CCTACTGGGCCATTAGGTCATTGATATCAACGTT,1.06,0.977,0.832,1.24,-0.52,2.76,3.46,3.68,1.32,3.03
CAAACTAAGTCAAGAGGTCAAAGTCCGCTTCCCG,5.6,5.87,5.56,5.06,1.95,5.52,4.19,5.54,2.73,4.86
CGAACGAGGGCATGACTTGATAGCAAATGCCGAT,0.404,0.369,-0.781,0.0827,-0.668,1.26,1.28,0.865,-0.352,0.26
TCATATAGGTATTACAGGTGAAAGTCGGCATCTA,1.47,2.05,1.08,1.34,0.496,1.67,1.1,2.38,4.15,3.27
TCGTGTAGGTTAGGGGCATTCAGAATGGCGTCGA,1.04,0.994,0.245,1.63,0.909,1.6,0.371,1.78,2.01,2.06
TCATATAGGTAAAGGTGAAAGTGGAACGATATGA,0.702,1.31,-0.0893,1.28,-0.406,3.54,4.42,4.97,4.56,5.14
GCTTACGGGTCAAAGGTTATACCATGAATAGAAT,7.48,5.87,0.778,5.87,0.759,7.21,11.2,9.29,9.29,10.3
ACAGACAGTTGATGAAGGTAACTCAGGCTATCAT,0.165,-0.156,-0.193,-0.191,0.0371,-0.00843,0.507,-0.149,-0.0201,-0.134
CCTATTAGTTGACCATAAGGGGAACCGAAGCTCG,0.142,0.366,0.327,0.217,0.84,0.0558,0.299,0.112,-0.0773,0.104
GCGACTGGGGCAAAGCATGTTACCATAAGGTTGG,-0.69,-0.602,-0.362,-0.192,-1.06,0.898,1.61,2.22,0.294,1.58

Sequence,PBM binding z-score [1],PBM binding z-score [2],PBM binding z-score [3],PBM binding z-score [4],PBM binding z-score [5],PBM binding z-score [6],PBM binding z-score [7],PBM binding z-score [8],PBM binding z-score [9],PBM binding z-score [10]
GATGCAGGGTCAAGGCCAGAGTACGCGTATTGAT,6.64,3.82,-0.363,3.54,-0.254,5.74,5.22,4.93,1.79,3.61
CCTTACGGATCACGAGGTTATAGCACGACGAGCG,0.639,1.1,0.818,1.11,0.481,1.48,1.06,0.294,0.0325,0.104
AGTCAACGTTCATCTAGGTAACGTAAGATATGCT,-0.27,-0.156,-0.154,-0.204,-0.325,0.365,0.767,0.288,0.292,0.234
CCTCGGAGGACAGCAGGTCAGAGCTGTCCGCTTT,0.494,0.589,-0.357,-0.0868,-0.729,0.521,-0.863,-0.393,-1.22,-1.04
CGTTACGGGTCACGAGGTTATAGCACGACGAGCG,6.83,4.97,0.389,4.23,-0.0926,6.15,6.94,6.69,2.7,5.8
TCTAGCAGGCCAGACGGTCACTCAAGAGGTACGG,-0.139,-0.465,-0.491,-0.378,-0.934,0.21,0.662,1.52,1.72,1.67
ATCGAAAGGTCGTGATGTGAGTATACAGAAAGGC,4.54,3.48,0.378,3.08,0.626,4.67,3.21,3.2,1.34,2.34
CAAACCAGGTCAAGGTCAAAGTCGGTTTGTGCCA,7.11,5.98,4.41,5.17,1.73,6.28,7.8,7.07,4.62,6.61
AGAATGAGGTTACCATAGATCAGGGAAACGCTTG,1.71,6.81,-0.421,3.61,-0.0924,3.14,2.41,2.09,0.706,1.29
TCACCAAGGTGAAGGTCGTTGATCCCTCTGTAGA,2.28,2.24,-0.136,1.8,-0.731,2.71,2.23,3.66,2.84,3.37
TAGCCTAGGTCATGCGGGCCAGTAGAGTGTCGGC,4.11,3.32,-0.00774,1.64,-0.216,3.58,1.91,2.64,0.154,1.57
ACATGTAGGTTACATCCGGGTCATTCAGGCTATG,2.53,4.55,1.49,3.15,1.14,4.15,4.27,3.99,1.47,2.91
CCTAGTTGGGCAAGGTCACACACGCTATAGGTAC,3.55,3.21,1.32,3.28,0.0205,3.88,2.45,2.92,1.03,2.25
GTACCAAGGTGAATAGGTCGTCGATGAGTAGGCG,0.785,0.833,-0.158,0.527,-0.663,2.45,1.5,1.81,0.196,1.18
CATTCAGGGTCAGCTAGGCCAGAGTAGGGACGGC,5.24,4.08,0.181,2.92,1.42,4.82,3.87,3.94,1.29,2.81
TAGCCTAGGTCATTGGGCCAGTCTAGTACGCATC,3.99,3.21,0.181,1.78,0.0728,3.41,3.3,3.25,0.536,2.3
TAGGCTAGGTCATGGGCCAGTATACCACGCGAAC,4.91,3.13,0.324,2.18,-0.308,4.03,4.36,4.24,1.3,3.18

# Source: the supplement of paper PMC6555819
